A selection: hits, their analogues and other compounds. The true share with any hit is near 7.1%.
PINK1 modulator: A Quantitative High throughput Screen to Identify Chemical Modulators of PINK1 Expression; PINK1 immunofluorescence, high-content cytometry, 24 h; Potency, µM (titrated, usually from 76.6 µM), inactives show at the top dose activation (PINK1 increase), hits mostly activators; 410,000 tested, 0.2% active; AID 624263, 2012; active = well fitted activation curve with a large enough effect; inconclusive = small, poorly fitted or top-dose-only effect; cell line not stated here; also: potency is read from the fitted curve at half-maximal effect; % of control where 0% means no effect; nearly all actives have a fitted effect of over 65% in size
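Cells are seeded, rested 12 hours, then given compound at five concentrations or DMSO for 24 hours. After fixation, blocking and antibody staining, PINK1 amount and mitochondrial localization are scored; CCCP serves as control.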
MCF10A rereplic: A quantitative high throughput screen for small molecules that induce DNA re-replication in MCF 10a normal breast cells; 350,000 tested, 2.9% active; Potency, µM (top dose mostly 46.1 µM), for the others: at the top dose activity, positive = re-replication, actives largely listed as activators; MCF 10A DNA re-replication, Hoechst nuclear intensity, 48 h; also: potency is read from the fitted curve at half-maximal effect; % of control where 0% means no effect; nearly all actives have a fitted effect of over 50% in size
SW480 rerep: A quantitative high throughput screen for small molecules that induce DNA re-replication in SW480 colon adenocarcinoma cells. SW480 DNA re-replication, Hoechst DNA content imaging, 48 h. Potency, µM (doses to about 46.1 µM), for the others: top-dose re-replication activation, hits mostly activators. 340,000 tested, 1.8% active. AID 624297, 2012; also: potency is read from the fitted curve at half-maximal effect; % of control where 0% means no effect; nearly all actives have a fitted effect of over 55% in size
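Treated cells incubate 48 hr (37 C, 5% CO2), are stained 40 min with Hoechst, and nuclear fluorescence is enumerated; a rise in nuclei with high DNA signal marks re-replication.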
IL1B secr inh: qHTS for Inhibitors of Inflammasome Signaling: IL-1-beta AlphaLISA Primary Screen; activity change, % at 57.5 µM; 360,000 tested, 4.7% active; THP-1 LPS/ATP IL-1B secretion, AlphaLISA, 16 h; hits give low values; AID 743279, 2014; in the data active = activity change below about -50%; inconclusive = mostly about -30% to -49%; also: % is scaled to controls: 0 for no effect and ±100 for the full control effect
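Secreted IL-1B measured by AlphaLISA bead assay after 16 h compound exposure of THP-1 cells; compounds (final up to 57.5 uM) added 1 h before LPS (250 ng/mL) and ATP (1.25 mM) stimulation; lower signal means less secretion.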
ATXN2 expr inh: Primary qHTS for Inhibitors of ATXN expression | HEK-293 ATXN2-luciferase reporter, luminescence, 24 h | Potency, µM (highest dose often 57 µM), for the others: at the highest dose activity change, negative = inhibition, most hits filed as inhibitors | 360,000 tested, 0.72% active | AID 1745845, 2022; also: potency is read from the fitted curve at half-maximal effect; % is scaled to controls: 0 for no effect and ±100 for the full control effect; nearly all actives have a fitted effect of over 55% in size
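ATXN2-luciferase reporter cells (luciferase flanked by upstream and downstream ATXN2 gene portions) were treated 24 h at 37 °C with compounds at up to 57 uM. SteadyGlo luminescence gave expression; GF-AFC fluorescence gave viability.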
S2 tox: Viability Counterscreen for Primary qHTS for Inhibitors of ATXN expression. S2 cells (HEK-293 line with an ATXN2-luciferase reporter) viability, CellTiter-Fluor protease fluorescence, 24 h. Potency, µM (doses to about 56.7 µM), actives largely listed as cytotoxic. 400,000 tested, 0.49% active. AID 651635, 2014; also: potency is read from the fitted curve at half-maximal effect; nearly all actives have a fitted effect of over 40% in size
Starred values were filed as active, the others as inactive; i = inactive; ? = inconclusive; nt = not tested or not shown; ! = a repeat was not active; [ ] = remark or other dose. Unless noted, calls follow the shape of the dose curve; as a rule, active = well fitted curve in the direction sought with a large enough effect; inconclusive = small, poorly fitted or top-dose-only effect, or another doubt; inactive = no such curve, though single readings can be large; an effect the other way counts as inactive or inconclusive.

SMILES	PINK1 modulator	MCF10A rereplic	SW480 rerep	IL1B secr inh	ATXN2 expr inh	S2 tox
Cc1c(Cc2ccccc2)sc(NC(=O)c2ccco2)c1C(N)=O	11%[38.3 µM]	15µM*	1%	-21	15%	i
S=C(Nc1ccc(Cl)cc1)NC1CCN(Cc2ccccc2)CC1	10%	22%	?	-94*	?	i
Cc1ccc2nc3sc(C(=O)Nc4c(C)[nH]c(=O)[nH]c4=O)c(N)c3cc2c1	?	-3%	-6%	-8	16%	i
COc1cccc2sc(N(Cc3cccnc3)C(=O)Cc3ccccc3)nc12	2%	nt	nt	nt	nt	nt
O=C1C(=O)N(Cc2ccccc2)C(=O)N1CCOc1ccccc1	8%	13µM*	?	30	-14%[11.3 µM]	i
NC(=O)C1CC(O)CN1c1nc(CN2CCOCC2)nc2scc(-c3ccccc3)c12 (configuration not stated)	-3%	?	0%	0	-22%	i
CC(=O)N1CCN(c2ccc(NCc3ccccc3)cc2)CC1	-2%	?	-3%	4	7%	i
COc1ccc(/C=C/C(=O)c2ccccc2O)cc1CN1CCOCC1	4%	?	?	-6	-24%	i
Cc1ccc(C)c(NC(=O)C2CCN(S(=O)(=O)c3c(C)noc3/C=C/c3cccs3)CC2)c1	0%	nt	nt	nt	nt	nt
Cc1ccc(S(=O)(=O)N2CCCCC2CCNC(=O)C(=O)NCc2ccncc2)cc1 (configuration not stated)	-1%	7%	-4%	1	-11%	i
COc1cc2c3c(c1)C(C)=CC(C)(C)N3C(=O)C2=O	0%	?	10µM*	0	nt	i
O=C1[C@H]2[C@@H](c3ccc(F)cc3)N3C(=O)N(c4cccc(Cl)c4)C(=O)[C@@]3(Cc3ccc(Cl)cc3)[C@H]2C(=O)N1C1CCCCC1	2%	-1%	6%	-23	12%	i
CCO[C@H]1OC(C(=O)NCc2nc3ccccc3[nH]2)=C[C@@H](C2CC2)[C@@H]1CCCO	8%	3.7µM*	3.3µM*	50	-21%	?
O=S(=O)(Nc1cccc(-c2nc3cccnc3s2)c1)c1ccc2c(c1)CCCC2	1%	?	-3%	5	-6%	nt
Cc1ccc2nc(NC(=O)C3CCN(S(=O)(=O)c4cc([N+](=O)[O-])ccc4Cl)CC3)sc2c1	-3%	10%	?	?	-37%	?
O=C(c1ccc2c(c1)OCCO2)N(Cc1cccnc1)c1nc2c(F)cccc2s1	4%	nt	nt	nt	nt	nt
COc1ccccc1-c1cc(C(F)(F)F)nc(N2CCCCC2)n1	5%[38.3 µM]	26%	-1%	27	-5%	i
CC1=C(/C=C/C(C)=C/C=C/C(C)=C/C(=O)Nc2ccc(O)cc2)C(C)(C)CCC1	0%	-43%	?	-77*	20µM*!	28µM*
CCC(=O)N1CCc2cc(Br)cc(S(=O)(=O)N3CCC(C(=O)Nc4ccccc4F)CC3)c21	1%	nt	nt	nt	-14%	i
COc1ccc(N=Nc2c(N)n[nH]c2N)cc1	-1%	4%	-3%	-53*	11%	?
C[C@H](CO)N1C[C@H](C)[C@@H](CN(C)C(=O)Nc2ccc3c(c2)OCO3)Oc2ccc(NC(=O)Cn3cnnn3)cc2C1=O	1%	-44%	4%[9.22 µM]	-1	-7%	i
COc1ccc(C(=O)NCC2Cc3cc(C)cc(-c4cc(C(C)=O)ccc4F)c3O2)c(OC)c1OC (configuration not stated)	0%	nt	nt	nt	nt	i
O=C(N/N=C/c1cccc([N+](=O)[O-])c1)c1cc(-c2ccc3c(c2)OCO3)n[nH]1	7%	12µM*	-122%	2	-23%	i
CC(=O)Nc1nc(C)c(-c2csc(Nc3ccc(O)cc3)n2)s1	-4%	18µM*	?	-88*	-17%	?
CCOc1ccc(Oc2ccc(NS(=O)(=O)c3cc(C(=O)O)ccc3Cl)cc2)cc1	-1%	-2%	-2%	45	-2%	i
SMILES	PINK1 modulator	MCF10A rereplic	SW480 rerep	IL1B secr inh	ATXN2 expr inh	S2 tox
CCOC(=O)N1CCN(Cc2ccc(O)c3ncccc23)CC1	?	21µM*	5.8µM*	-9	-25%	?
COc1cc(CNC(=O)Nc2nc(C(N)Cc3ccc(C(F)(F)F)cc3)cs2)cc(OC)c1OC (configuration not stated)	0%	nt	nt	-59*	?	?
CC(C)n1cc(CN2CCCC(C(=O)Nc3cccc(-c4cc5ccccc5[nH]4)c3)C2)cn1 (configuration not stated)	-2%	16µM*	?	-63*	28µM*	?
COc1ccccc1NC(=O)CSc1oc(-c2cccs2)nc1S(=O)(=O)c1ccccc1	0%	nt	nt	nt	0%	i
CCCCC(=O)N1CCc2cc(OC)c(OC)cc2C1COc1ccc(C(=O)OCC)cc1 (configuration not stated)	-2%	nt	nt	nt	?	i
CC(=O)NNC(=O)c1cc2sccc2s1	-1%	-1%	-21%	6	-4%	i
CCN1/C(=C/c2ccc3cc(C)ccc3[n+]2CC)Sc2cc(C)c(C)cc21	?	-2%[9.22 µM]	?	-98*	?	?
Cc1cc(C)c(C)c(OCCNCc2ccccc2)c1	?	?	-20%	-93*	-28%	?
CCOC(=O)[C@]12CCCC=C1N(Cc1ccc3c(c1)OCO3)C(=O)[C@H](CC(=O)NCCC(C)C)C2	2%	nt	nt	-5	-1%	?
Cc1ccc2c(c1)c1c(n2CC(O)CN2CCC(C)CC2)CCCC1 (configuration not stated)	1%	25%	116%	-65*	nt	?
Cc1ccc(S(=O)(=O)N2CCN(C(=O)C3CCCCC3)CC2)cc1	0%[38.3 µM]	2.9µM*	?	17	-2%	i
Cc1ccc(CNC(=O)CN(c2ccc(Cl)cc2Cl)S(=O)(=O)c2ccccc2)cc1	1%	nt	nt	nt	0%	i
CC(=O)c1sc(NC(=O)CCS(=O)(=O)c2ccc(F)cc2)nc1C	7%	nt	nt	-94*	nt	?
O=C(NC(NNc1ccc([N+](=O)[O-])cc1)(C(F)(F)F)C(F)(F)F)c1ccc(F)cc1	45µM*	?	11%	2	-20%	i

Assay outcomes deposited in PubChem by National Center for Advancing Translational Sciences (NCATS).
